Measurements taken from PubChem BioAssay (NCI).
About 83,000 compounds went through this panel and 20% of them were active in at least one assay; those are over-represented in the sample as a whole.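 In brief: 96-well plates, 48 h treatment, single concentration, percent growth endpoint.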 Unmarked numbers belong to inactive results. The source made the active and inactive calls. Rule for the calls: active = growth percent below 10; inactive = the rest.

Columns and labels:
Assay in all cases: NCI-60 one-dose screen, 48 h (100 = growth as untreated, 0 = no growth, -100 = all killed)
Settings in all cases: 10 µM unless noted
[1] = tested on: SR leukemia
[2] = tested on: RPMI-8226 leukemia
[3] = tested on: OVCAR-5 ovarian
[4] = tested on: OVCAR-4 ovarian
[5] = tested on: SK-OV-3 ovarian
[6] = tested on: IGROV1 ovarian
[7] = tested on: OVCAR-3 ovarian
[8] = tested on: HS 578T breast
[9] = tested on: NCI/ADR-RES ovarian
[10] = tested on: T-47D breast
[11] = tested on: BT-549 breast
[12] = tested on: MDA-MB-435 melanoma
[13] = tested on: SW-620 colon
[14] = tested on: MCF7 breast
[15] = tested on: HCT-116 colon
[16] = tested on: HCC-2998 colon
[17] = tested on: KM12 colon
[18] = tested on: OVCAR-8 ovarian

Row | SMILES | growth [1] | growth [2] | growth [3] | growth [4] | growth [5] | growth [6] | growth [7] | growth [8] | growth [9] | growth [10] | growth [11] | growth [12] | growth [13] | growth [14] | growth [15] | growth [16] | growth [17] | growth [18]
1 | O=C1Nc2ccccc2/C1=C\c1c[nH]c2ccc(Br)cc12 | 72.4% | 73.9% | 80.4% | 54.7% | 66.5% | 61.5% | 72.5% | 82.7% | 57.7% | 26.6% | 116% | 69% | 93.7% | 29.5% | 85.8% | 71.6% | 12.9% | –
2 | O=C(Nc1ccccc1N1CCCC1=O)c1oc2ccc(F)cc2c1-c1cnn(-c2ccccc2)c1 | 61.6% [50 µM] | 32.3% [50 µM] | 87.8% [50 µM] | 57.6% [50 µM] | 56.5% [50 µM] | – | 72.4% [50 µM] | 41.4% [50 µM] | 40.4% [50 µM] | 35.4% [50 µM] | 56.7% [50 µM] | 62.2% [50 µM] | 75.4% [50 µM] | 43.8% [50 µM] | 23.8% [50 µM] | 90.5% [50 µM] | 47.4% [50 µM] | –
3 | Cc1cccc[n+]1C1c2ccccc2-c2ccccc21 | 102% | 70.7% | 99% | 97.8% | 73.3% | 92.2% | 98.5% | 101% | 111% | 60.8% | 86.8% | 102% | 103% | 95.1% | 78.5% | 105% | 101% | –
4 | O=C(CC(=O)Nc1cccc(C(=O)O)c1)Nc1cccc(C(=O)O)c1 | 96% | 100% | 101% | 97.8% | 106% | 109% | 113% | 100% | 106% | 92.4% | 98.8% | 87.4% | 90% | 101% | 94.3% | 102% | 112% | –
5 | COc1ccc(C(=O)c2cc3c(N)c(C(=O)Nc4ccccc4)sc3nc2C)cc1 | 8.41% (active) | 14.3% | 38.8% | 74.8% | 33% | 39% | -4.41% (active) | 10.6% | 14.8% | 39% | 60.6% | -5.47% (active) | 28.2% | 20.7% | 13.4% | 19% | 14.9% | –
6 | C=C1CC[C@@H]2[C@](C)(COC(C)=O)[C@H](OC(C)=O)CC[C@@]2(C)[C@@H]1CC(Nc1ccc(S(=O)(=O)NC(C)=O)cc1)C1=CCOC1=O (stereo not given in full) | 2.08% (active) | -16.2% (active) | -40.1% (active) | 26.1% | 67.3% | -10% (active) | -87.7% (active) | 32.5% | 11.9% | -3.67% (active) | -62.6% (active) | -38.8% (active) | -65.6% (active) | -33.6% (active) | -63.9% (active) | -12.7% (active) | -34% (active) | –
7 | CCOC(=O)c1c(C)nc2c(c1N)CC(=O)N2Cc1ccc(OC)cc1 | 56.2% | 67.1% | 80.4% | 7.06% (active) | 8.96% (active) | 46.4% | 16.4% | 29.4% | 34.4% | 32.2% | 18.5% | 88.3% | 77.6% | 37.5% | 12.6% | 51.1% | 58% | –
8 | COc1ccc2cc(-c3ccnc4c(N=Nc5ccc(Cl)cc5)c(N)nn34)ccc2c1 | 95.2% | 94.9% | 99.7% | 116% | 93.7% | 102% | 105% | 92.9% | 94.5% | 94.5% | 99.9% | 105% | 101% | 97.3% | 99.7% | 97.6% | 103% | –
9 | O=C1c2ccccc2C(=O)C1c1ccc(Br)cc1 | 97.3% | 82.9% | 107% | 98.8% | 111% | 104% | 116% | 99.3% | 91.9% | 108% | 101% | 97.9% | 99.9% | 87.7% | – | 98% | 107% | –
10 | CCn1cc(CNc2ccc(C(=O)Nc3cc4cc(OC)c(OC)cc4c(C)n3)cc2)cn1 | 12.2% | 34.7% | 93.1% | 46.5% | 56.8% | 73% | 54.8% | 70.3% | 35.5% | -3.23% (active) | 24.6% | 10.5% | 75.3% | 46.6% | 46.8% | 87.8% | 33.3% | –
11 | O=C1/C(=C/c2ccc(O)c(O)c2)COc2ccc(-c3ccccc3)cc21 | -20% (active) | -13.1% (active) | 50.6% | 26.6% | 81.1% | -13.1% (active) | 20.2% | 15% | 19.2% | 15.4% | 31.7% | -6.77% (active) | -38.3% (active) | 16% | 12.7% | -23% (active) | 19.6% | –
12 | CCc1ccc(CCC(=O)Nc2ncc(Cc3ccccc3)s2)o1 | 22.6% | 29.4% | 38.9% | 61.5% | 34.4% | 35.6% | -11.2% (active) | 9.99% (active) | 12.7% | 42.5% | 63.5% | -54.8% (active) | 28% | 18.7% | 23.4% | 35.6% | 18.4% | –
13 | Cc1c(CC(=S)N2CCOCC2)nnn1-c1cccc(C(F)(F)F)c1 | 105% | 103% | 97.8% | 103% | 108% | 104% | 110% | 99.9% | – | 103% | 112% | 103% | 99.9% | 104% | 102% | 119% | 105% | –
14 | NS(=O)(=O)c1ccc(C(=O)NN2C(=O)c3c(Br)c(Br)c(Br)c(Br)c3C2=O)cc1 | 94.5% | 102% | 107% | 104% | 116% | 104% | 105% | 94.6% | 110% | 83.1% | 106% | 103% | 101% | 81.4% | 99.7% | 111% | 97.5% | –
15 | CS(=O)(=O)c1ccc(NC(=O)c2ccccc2)nc1 | 76.8% | 100% | 108% | 115% | 94.1% | 111% | 110% | 98.1% | 110% | 98.9% | 105% | 111% | 100% | 101% | 95.3% | 107% | 107% | –
16 | C#Cc1cccc(Nc2nc(C)nc3cc(NC(=O)CCl)ccc23)c1 | -40.4% (active) | -47.5% (active) | -84.7% (active) | -42.2% (active) | 8.47% (active) | -56.7% (active) | -88.2% (active) | -11.6% (active) | – | -55.3% (active) | -71.2% (active) | -51.1% (active) | -63.6% (active) | -68% (active) | -65.2% (active) | -88.1% (active) | -73.7% (active) | –
17 | Cc1ccc(NC(=O)Cn2c(Br)nc3c2c(=O)n(C)c(=O)n3C)cc1 | 12% | 38.5% | 27.9% | -44.9% (active) | 5.9% (active) | 33.1% | -19.8% (active) | 8.55% (active) | 4.04% (active) | -10.5% (active) | 0.261% (active) | 54.2% | 30% | 13.2% | -21.5% (active) | 83.7% | 63.8% | –
18 | Cc1ccc2c(-c3nnc(N)s3)cc(=O)oc2c1C | 110% | 91.2% | 114% | 100% | 109% | – | 110% | 95.6% | – | 72.9% | 101% | 96.1% | 97.8% | 93.4% | – | 113% | 105% | 96.1%
